From PubChem BioAssay AID1851 (National Center for Advancing Translational Sciences (NCATS), 2009)
Hit rate of the full screen: of about 16,000 compounds, about 5,100 (32%) were called active. Another 25% or so got no clear call; they are omitted. Some of the results follow. Values without a mark were called inactive. The call rests on the fitted dose curve; in most records, active means well fitted curve in the direction sought with a large enough effect; inconclusive means small, poorly fitted or top-dose-only effect, or effect the other way; inactive means no such curve, though single readings can be large or run the other way. Square brackets hold non-standard residues; d marks the D form. Peptide text beside a SMILES is read from it.

target: Cytochrome P450 3A4 (Homo sapiens) (UniProt P08684); experiment: Cytochrome panel assay with activity outcomes; conditions: recombinant CYP, pro-luciferin dealkylation, luminescence, p450-cyp3a4; series mostly up to 57.1 µM
Sequence (P08684 whole entry, looked up): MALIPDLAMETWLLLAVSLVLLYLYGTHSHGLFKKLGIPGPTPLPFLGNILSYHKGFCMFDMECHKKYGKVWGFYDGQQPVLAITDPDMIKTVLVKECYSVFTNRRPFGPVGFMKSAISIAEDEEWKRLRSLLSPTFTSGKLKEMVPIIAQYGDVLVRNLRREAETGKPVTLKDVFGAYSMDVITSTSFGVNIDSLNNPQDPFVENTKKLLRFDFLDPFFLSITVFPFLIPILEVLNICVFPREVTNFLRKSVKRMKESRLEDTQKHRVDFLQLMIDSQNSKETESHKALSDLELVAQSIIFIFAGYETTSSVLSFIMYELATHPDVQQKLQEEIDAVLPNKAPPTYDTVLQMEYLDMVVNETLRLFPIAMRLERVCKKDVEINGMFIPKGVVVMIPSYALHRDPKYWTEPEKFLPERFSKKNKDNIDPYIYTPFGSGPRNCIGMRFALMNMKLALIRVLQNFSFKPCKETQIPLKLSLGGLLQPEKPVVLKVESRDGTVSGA
On the % scale 0 is the no-effect control and ±100 the full control effect.

Compound	AC50	activity, negative = inhibition
COc1ccc(NS(=O)(=O)c2cc(-c3nnnn3C)ccc2OC)cc1	–	-15.9% [at 11.4 µM]
Nc1nc2c(c(=O)[nH]1)N(C=O)[C@H](CNc1ccc(C(=O)N[C@@H](CCC(=O)O)C(=O)O)cc1)CN2	inactive	–
Nc1ncnc2c1ncn2[C@H]1O[C@@H](C(=O)OCCO)[C@@H](O)[C@H]1O	–	-12.9% [at 11.4 µM]
CCCCn1nc2cc(C(=O)NCC3CC3)ccc2c1OCC	inactive	–
COc1cc(/C=N\Nc2ccc([N+](=O)[O-])cc2)ccc1OCC(=O)Nc1ccc(C)c(C)c1	3.98 µM (active)	–
CCOC(=O)c1c(C)nc2c(c1-c1ccccc1)C(=O)CC(C)(C)C2	inactive	–
O=C(CSc1nnc(CNc2ccc(F)cc2)o1)N1c2ccccc2Sc2ccccc21	7.08 µM (active)	–
CC(C)NC(=O)N1CC2(CCN(S(=O)(=O)c3ccccc3)CC2)C1	inactive	–
N[C@H](CO)C(=O)NCC(=O)O (H-[dS]-Gly-OH)	–	-1.48% [at 11.4 µM]
CCOC(=O)N/N=C1/C[C@@H](O)[C@@H](O)[C@@H]2[C@@H]3C(=O)N(c4cccc(Oc5ccccc5)c4)C(=O)[C@H]3CC[C@H]12	–	-29.2% [at 11.4 µM]
Cn1c(C(=O)O)c(CC(=O)NCc2cccnc2)c2ccccc21	inactive	–
C[C@@H]1CCCC(CC(=O)O)(CC(=O)O)C1	–	-9.8% [at 11.4 µM]
O=C1CCCC=C1[C@@H](O)C1CCCCC1	–	-18.7% [at 11.4 µM]
CCNc1nc(NCC)nc(ON=C(C)C)n1	inactive	–
O=C(Nc1cccc2[nH]ncc12)c1ccc(F)cc1	15.8 µM (active)	–
O=C(CSc1nnc(CNc2ccccc2)o1)N1CCCc2ccccc21	8.91 µM (active)	–
Cc1ccccc1OC/C(O)=C(\C#N)c1nc2ccccc2[nH]1	inactive	–
Cc1cc(C)cc(-n2nnnc2SCC(=O)Nc2nc(-c3ccc(Cl)cc3)cs2)c1	3.98 µM (active)	–
CN(Cc1ccco1)c1ncnc2ccc(-c3ccc4c(c3)OCO4)cc12	2.51 µM (active)	–
CCOc1cc(NC(=S)NCC2CCCO2)c(OCC)cc1NC(=O)c1cccc(C)c1 (stereo not given)	12.6 µM (active)	–

Compound	AC50	activity, negative = inhibition
COc1ccccc1NC(=O)CSc1nc2ccccc2cc1Cc1ccccc1	2.82 µM (active)	–
O=c1c2ccccc2nc(-c2ccc(Br)cc2)n1Cc1ccccc1	inactive	–
CCC(=O)O[C@H](CC(=O)O)C[N+](C)(C)C	inactive	–
CCOC(=O)Cc1c(C)nc2c(C#N)c[nH]n2c1=O	inactive	–
Clc1ccc(CSc2nnc(-c3sccc3-n3cccc3)o2)cc1	6.31 µM (active)	–
Cc1ccc(-n2nc3c(c2NC(=O)c2cccs2)CSC3)cc1	12.6 µM (active)	–
O=C(O)c1[nH]c2c([N+](=O)[O-])cc([N+](=O)[O-])cc2c1C(=O)O	–	3.73% [at 11.4 µM]
CN(c1ccc(C(=O)NCc2ccccn2)cc1)S(C)(=O)=O	inactive	–
COC(=O)N1CCC[C@@]2(CCN(C(=O)Nc3cccc(C#N)c3)C2)C1	inactive	–
O=c1c(CCc2ccccc2)nc2cncnc2n1Cc1ccc(F)cc1	3.16 µM (active)	–
COc1ccc(-n2c(=O)c(-c3cccs3)nc3cnc(Oc4ccccc4)nc32)cc1	inactive	–
C/C(=N\N1CCN(C2c3ccccc3-c3ccccc32)CC1)c1cccnc1	2.82 µM (active)	–
O=C(c1ccncc1)N1CCC[C@@]2(CCN(c3ccccn3)C2)C1	7.94 µM (active)	–
COc1cccc(Cn2c(=O)c(CCc3ccccc3)nc3cnc(N4CCNCC4)nc32)c1	15.8 µM (active)	–
Cc1noc(C)c1-c1ccc2ncnc(NCc3ccccc3)c2c1	10 µM (active)	–
O=C(CS(=O)c1cccc(C(F)(F)F)c1)Nc1ccccc1Cl (stereo not given)	7.94 µM (active)	–
O=C(NCC1CCCO1)c1cc(-c2ccc(Cl)cc2Cl)on1 (stereo not given)	inactive	–
Cc1ccccc1-c1cncnc1N1CCN(C)CC1	1.58 µM (active)	–
O=C(Nc1nnc(CCS(=O)(=O)c2ccc(Br)cc2)s1)c1ccc([N+](=O)[O-])cc1	–	-8.9% [at 2.29 µM]
COc1ccc(Oc2ncc3nc(-c4cccs4)c(=O)n(-c4ccccc4)c3n2)cc1	2.51 µM (active)	–

Compound	AC50	activity, negative = inhibition
COc1ccc2c(c1[N+](=O)[O-])CCC/C2=N/OC(=O)c1cccc2ccccc12	–	0.913% [at 2.29 µM]
CC(=O)N[C@@H]1CONC1=O	–	-3.29% [at 11.4 µM]
CCN(CC)CCOC(=O)C1(c2ccc([N+](=O)[O-])cc2)CCCC1	inactive	–
CC(CC(=O)O)CC(=O)Nc1ccc(S(N)(=O)=O)cc1 (stereo not given)	–	-4.05% [at 2.29 µM]
COC(=O)N1CCC2(CC1)CCN(c1ccncc1)CC2	inactive	–
CN1[C@@H](CC(=O)c2ccccc2)CCC[C@@H]1C[C@@H](O)c1ccccc1	inactive	–
CCOC(=O)CCc1c(C)nc2ncnn2c1C	inactive	–
CC(=O)Oc1ccccc1C(=O)Oc1ccccc1C(=O)O	inactive	–
COc1ccc2c3c([nH]c2c1)[C@@H]1C[C@@H]2[C@@H](C[C@H](O)[C@H](OC)[C@H]2C(=O)O)CN1CC3	inactive	–
C[C@@]1(CCOCc2ccccc2)NC(=O)NC1=O	–	-5.69% [at 11.4 µM]
O=c1cnc2cnc(Nc3ccccc3)nc2n1Cc1cccs1	15.8 µM (active)	–
N=C1/C(=C\c2ccc(SCc3ccco3)o2)C(=O)N=C2SC=NN12	3.98 µM (active)	–
Cc1cc([N+](=O)[O-])nn1Cc1ccccc1F	inactive	–
Cc1cc(=Nc2ccc3c(c2)c(N)cc(C)[n+]3C)nc(N)n1C	–	3.03% [at 11.4 µM]
O=C(CNc1cccc(Cl)c1)c1ccc(Cl)cc1	inactive	–
c1ccc(CCc2cccnc2)nc1	–	-27.8% [at 11.4 µM]
Cn1cnnc1SCC(=O)OCN1C(=O)c2ccccc2C1=O	inactive	–
CC(=O)Nc1ccc(OC[C@@H](O)CNC(C)C)cc1	inactive	–
NC(N)=NC(N)=Nc1ccc(S(N)(=O)=O)cc1	–	-13.3% [at 11.4 µM]
CCOc1ccc(NC(=O)Cn2nnc(C(=O)NCc3ccccc3OC)c2N)cc1	11.2 µM (active)	–
